Data: PubChem BioAssay AID651848 (The Scripps Research Institute Molecular Screening Center, 2012)
Some of the results follow. The source made the active and inactive calls. Cut-off read from the data, not from the text of the source: active = IC50 below about 10 µM; inactive = the rest.

Experiment: PG9 anti-gp120 antibody binding compounds – biochemical, TR-FRET, HIV-1 gp120 antibody, dose response (AID 651848)
Conditions: TR-FRET PG9 antibody-gp120 binding inhibition

SMILES | IC50
O=C(Nc1nnc(-c2ccccc2F)s1)c1ccccc1F | > 67.1 µM (inactive)
COC(=O)C1=C(C)N(Cc2ccccc2C(F)(F)F)C(=NCc2ccc(OC)cc2)NC1c1cccc(C(F)(F)F)c1 (configuration not stated) | > 67 µM (inactive)
S=c1[nH]c2ccccc2c2ccccc12 | 44.6 µM (inactive)
O=C(Oc1ccccc1)Oc1ccc2c(c1)oc(=O)c1ccccc12 | 25.1 µM (inactive)
Cc1cccc(Nc2nc3c(S(=O)(=O)c4ccccc4)nnn3c3ccccc23)c1C | > 67 µM (inactive)
COc1ccc(-c2c(C)nn3c(N4CCC(C(=O)N5CCCCC5)CC4)cc(C)nc23)cc1OC | > 67 µM (inactive)
CC1(C)Cc2ccccc2-c2[nH]c(=S)[nH]c(=O)c21 | > 67.1 µM (inactive)
